Compound activity as filed in PubChem BioAssay.
hcDAF-12 act = activates DAF-12 receptor from parasite H. contortus; HEK293 hcDAF-12 lit1-tk-luc reporter, luminescence; 0% DMSO, 100% Δ7-dafachronic acid; activation, % at 6.8 µM; 370,000 tested, 1.4% active;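 active = activation above the mean of all tested compounds plus 3 SD, cut at about 5.5% in these data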
ssDAF12 agonist = activators of S. stercoralis DAF-12 nuclear receptor | HEK293 ssDAF-12/GRIP1 lit1-tk-luc reporter, luminescence; % of 3 µM dafachronic acid response | activation, % at 6.8 µM | 370,000 tested, 1% active | AID 652126;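 active = activation above the mean over all tested compounds plus 3 SD, cut at about 0.9% in these data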
DAX1 inh-1 = blocks DAX1 repression of SF-1 activated StAR promoter. HEK293T StAR-luciferase reporter, SF-1/DAX-1 repression relief. inhibition, % at 6.8 µM. 370,000 tested, 1.1% active. AID 652010;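 active = inhibition above the mean over all tested compounds plus 3 SD, cut at about 3.6% in these data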;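 note: higher inhibition means more luminescence from relief of DAX-1 repression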
hgDAF12 agonist = hgDAF-12 agonism, primary luciferase screen. activation, % at 6.8 µM. 370,000 tested, 1.8% active. HEK293 GAL4-hgDAF12 UAS-luciferase reporter, agonist luminescence; normalized to butyrate control;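 active = activation above a cutoff set at the mean of all screened compounds plus 3 SD, cut at about 10% in these data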
DAX1 inh-2 = inhibits human nuclear receptor DAX1; inhibition, % at 6.75 µM; 340,000 tested, 0.99% active; HEK293 Gal4-DAX1 luciferase reporter, luminescence; AID 504766; P51843;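 active = inhibition above the mean over all tested compounds plus 3 SD, cut at about 4.2% in these data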;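 note: inhibition shows as a rise in luminescence from relieved DAX1 repression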
Target sequence (P51843 207-470 limits assumed): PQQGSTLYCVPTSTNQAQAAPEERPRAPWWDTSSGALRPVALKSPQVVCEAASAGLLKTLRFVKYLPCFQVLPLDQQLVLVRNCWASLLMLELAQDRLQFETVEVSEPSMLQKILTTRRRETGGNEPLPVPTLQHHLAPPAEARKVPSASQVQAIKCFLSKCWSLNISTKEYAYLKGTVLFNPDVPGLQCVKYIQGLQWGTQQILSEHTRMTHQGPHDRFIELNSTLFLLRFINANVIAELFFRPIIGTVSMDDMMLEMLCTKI
DAX1 conf = confirmation of human DAX1 (NR0B1) inhibitors | shares compounds with DAX1 inh-1 | HEK293T StAR-promoter luciferase reporter, SF-1/DAX-1 repression | inhibition, % at 6.8 µM | 2,400 tested, 87% active | AID 652134;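 active = inhibition above the average of every tested compound plus 3 SD, cut at about 3.8% in these data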;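 note: active compounds raise luminescence by relieving repression of the StAR reporter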
Target sequence (P51843 whole entry, looked up): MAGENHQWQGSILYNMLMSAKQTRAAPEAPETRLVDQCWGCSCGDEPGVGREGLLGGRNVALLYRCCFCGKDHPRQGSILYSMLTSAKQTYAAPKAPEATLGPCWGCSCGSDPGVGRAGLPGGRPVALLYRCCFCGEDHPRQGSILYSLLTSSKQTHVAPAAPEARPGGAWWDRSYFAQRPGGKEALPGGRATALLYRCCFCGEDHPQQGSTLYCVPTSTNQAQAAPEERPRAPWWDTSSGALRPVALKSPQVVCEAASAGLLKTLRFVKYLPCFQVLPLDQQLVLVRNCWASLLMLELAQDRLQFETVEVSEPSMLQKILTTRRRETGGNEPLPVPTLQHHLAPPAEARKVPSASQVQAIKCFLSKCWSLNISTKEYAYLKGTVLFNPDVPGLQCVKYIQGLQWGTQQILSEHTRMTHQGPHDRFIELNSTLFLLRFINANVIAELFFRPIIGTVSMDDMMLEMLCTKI
SF1 AF2mut Luc = counter-screen for DAX1 inhibitors: nonselective inhibitors with SF-1 AF2 mutant. shares compounds with DAX1 inh-1. HEK293 StAR-luciferase, luminescence. inhibition, % at 6.8 µM. 2,400 tested, 78% active. AID 652136;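 active = inhibition above the mean of all tested compounds plus 3 SD, cut at about 3% in these data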
LXR ag = activates human LXR-beta, counter-screen for hcDAF-12 agonists. shares compounds with hcDAF-12 act. HEK293 Gal4-LXR tk-luc reporter, luminescence, 24 h; normalized: DMSO 0%, positive control 100%. activation, % at 6.8 µM. 3,400 tested, under 10 active;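 active = mean percent activation of the reporter above a cutoff set as the average over tested compounds plus their standard deviation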
hcDAF12 ag = confirmation of H. contortus DAF-12 agonists | shares compounds with hcDAF-12 act | HEK293 hcDAF-12 lit1-tk-luc reporter, luminescence; % of Δ7-dafachronic acid response | activation, % at 6.8 µM | 3,400 tested, 61% active;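 active = mean activation across triplicate tests above the threshold derived from the earlier primary screen, cut at about 5.5% in these data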
hgDAF12 conf = hgDAF-12 agonism, confirmation assay; shares compounds with hgDAF12 agonist; HEK293 GAL4-hgDAF12 luciferase reporter, agonist mode; percent of butyrate response; activation, % at 6.8 µM; 3,300 tested, 80% active; AID 743050;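 active = mean activation over triplicate wells above the hit cutoff derived from the earlier primary screen, cut at about 11% in these data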
LXRb DAF12 ctr = LXR-beta agonism as DAF-12 counter-screen; 3,300 tested, under 10 active; AID 743051; activation, % at 6.8 µM; HEK293 Gal4-LXR luciferase reporter, 24 h; shares compounds with hgDAF12 agonist;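 active = mean activation of the triplicate above a set limit carried over from the primary screen, none filed active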
Numbers stand for hits; i = inactive; nt = not tested or not shown. This is a sample that favours compounds with a hit; in the whole collection about 4.1% have one here.

SMILES | hcDAF-12 act | ssDAF12 agonist | DAX1 inh-1 | hgDAF12 agonist | DAX1 inh-2 | DAX1 conf | SF1 AF2mut Luc | LXR ag | hcDAF12 ag | hgDAF12 conf | LXRb DAF12 ctr
COc1ccc2nc(-c3ccc(CN4CCC(c5nc6ccccc6[nH]5)CC4)cc3)c(-c3ccccc3)nc2c1 | i | i | i | i | nt | nt | nt | nt | nt | nt | nt
CCC(CO)Nc1cccc2c1S(=O)(=O)N(Cc1cn(Cc3ccc(C(F)(F)F)cc3)nn1)Cc1ccccc1O2 (stereo unspecified) | i | i | i | i | nt | nt | nt | nt | nt | nt | nt
CC(=O)Nc1cccc(OCC(=O)Nc2ccccc2)c1 | i | i | i | i | i | nt | nt | nt | nt | nt | nt
O=C(Nc1ncccc1O)c1ccc(OCC2CCCO2)cc1 (stereo unspecified) | i | i | 18 | 28 | i | 14 | 5.7 | nt | nt | 27 | i
O=C(N/N=C/c1cc([N+](=O)[O-])ccc1O)c1ccc2c(c1)OCCO2 | i | i | i | i | i | nt | nt | nt | nt | nt | nt
Nc1c(C(=O)Nc2ccc3c(c2)OCCO3)nnn1Cc1ccc(Br)cc1 | 9.4 | 1.3 | 8.1 | 22 | i | 12 | 8.6 | i | 6.7 | 22 | i
Cc1ccc(-c2nc(Nc3ccccc3)n[nH]2)cc1 | 12 | 1.4 | 6.2 | 14 | i | 23 | 11 | i | 13 | 22 | i
COCCCN1C(=O)C(CC(=O)NCCCCc2ccccc2)CC(C(=O)N(C(C)C)C(C)C)=C1C (stereo unspecified) | i | i | i | i | nt | nt | nt | nt | nt | nt | nt
COC(=O)[C@@H]1C[C@@]2(c3ccccc3)c3ccccc3N(S(=O)(=O)c3ccccc3)[C@H]2N1C(=O)CNC/C=C(\C)CCC=C(C)C | i | i | i | i | nt | nt | nt | nt | nt | nt | nt
C#CCOc1ccc(CNC[C@H]2O[C@@H](n3ccc(N)nc3=O)[C@H](O)[C@@H]2O)cc1 | i | i | i | i | i | nt | nt | nt | nt | nt | nt
CCNc1nc(NCC)nc(N/N=C(\C)c2ccc(OC)cc2)n1 | i | i | i | i | i | nt | nt | nt | nt | nt | nt
Cc1cc(/C=C\c2ccccc2)nc2ccccc12 | 10.3 | i | 6.0 | 15.4 | 5.6 | 6.4 | 4.1 | i | 8.6 | 16.7 | i
S=c1[nH]nc(-c2cc(-c3ccccc3)n[nH]2)n1N=Cc1cccc(Oc2ccccc2)c1 | i | i | i | i | nt | nt | nt | nt | nt | nt | nt
COC(=O)C(C(=O)OC)c1ccccc1NC(=O)OCc1ccccc1 | i | i | i | i | nt | nt | nt | nt | nt | nt | nt
Cc1cc(-c2nc3ccccc3s2)ccc1N | 14.7 | 3.1 | 6.7 | 11.8 | i | 10.3 | 3.1 | i | 20.9 | nt | nt
C=CCN1C(C(=O)OC)CN(Cc2cn(Cc3ccc(C)cc3)nn2)CCS1(=O)=O (stereo unspecified) | i | i | i | i | nt | nt | nt | nt | nt | nt | nt
O=C(Nc1nc2ccccc2[nH]1)c1cc2ccccc2o1 | 14 | i | 8.0 | 21 | i | 9.4 | 7.6 | i | 9.1 | 19 | i
Cn1ccc(C(=O)Nc2ccc(Br)cc2Br)n1 | 7.7 | i | 4.9 | 19.6 | i | 11.3 | 6.6 | i | i | 13.0 | i
CC(=O)Nc1ccc2oc(-c3ccccc3Br)nc2c1 | 8.3 | i | 5.5 | 15 | i | 13 | 4.7 | i | i | 16 | i
Cc1ccc(C)c(NC(=O)c2ccc3ccccc3n2)c1 | 17 | 2.6 | 5.0 | 11 | i | 15 | 10 | i | 22 | nt | nt
O=Cc1nccc2ccccc12 | i | i | i | i | i | nt | nt | nt | nt | nt | nt
CCn1c(C)cc(C=C2C(=O)c3ccccc3C2=O)c1C | 16.6 | 4.4 | 5.6 | 18.2 | i | 15.1 | 8.0 | i | 14.6 | 15.1 | i
CCN1CCN(c2ccc(NC(=O)c3ccco3)cc2)CC1 | i | i | 8.0 | 13.6 | i | 4.9 | 5.4 | nt | nt | 13.4 | i
Nc1nn(-c2cccc(F)n2)cc1-c1ccc(Cl)cc1 | 11 | 1.4 | 5.9 | 18 | i | 13 | 5.3 | i | 9.8 | nt | nt
CCC[C@H]1CN(c2ccc(Br)cc2)C(=O)[C@@H]1CC(=O)NC | i | i | i | i | i | nt | nt | nt | nt | nt | nt
SMILES | hcDAF-12 act | ssDAF12 agonist | DAX1 inh-1 | hgDAF12 agonist | DAX1 inh-2 | DAX1 conf | SF1 AF2mut Luc | LXR ag | hcDAF12 ag | hgDAF12 conf | LXRb DAF12 ctr
COC(=O)C1C(=O)c2c([nH]c(C(=O)OC3CCCC3C)c2C)CC1C (stereo unspecified) | i | i | 4.7 | 18 | i | 5.5 | 3.3 | nt | nt | 11 | i
Clc1ccc(OCCSc2ncccn2)c(Br)c1 | 6.4 | 1.8 | 5.5 | 21 | 4.4 | 16 | 8.1 | nt | nt | 22 | i
CCCOc1cccc(C(=O)Nc2cccc3ncccc23)c1 | i | i | i | i | i | nt | nt | nt | nt | nt | nt
O=C(Nc1cccc(-c2ccc(N3CCOCC3)nn2)c1)c1ccc(Cl)cc1 | i | i | i | i | i | nt | nt | nt | nt | nt | nt
CCCCNC(=S)Nc1ccc(-c2nc3ccc(C)cc3s2)cc1 | 10.3 | i | 7.1 | 20.1 | i | 13.3 | 9.0 | i | i | 20.1 | i
COc1cc(-c2cc3nc(NCc4cccs4)ccn3n2)cc(OC)c1OC | i | i | i | i | nt | nt | nt | nt | nt | nt | nt
CC(C)Cc1nnc(NC(=O)c2ccc3c(c2)OCCO3)s1 | 5.8 | i | 8.1 | 15 | i | 15 | 7.1 | nt | nt | 13 | i
O=C(Nc1ccc2c(c1)OCCO2)C1C(c2ccccc2)=Nc2ccccc2N1C(=O)c1cccnc1 (stereo unspecified) | 10.7 | i | 13.0 | 20.1 | nt | 20.0 | 7.9 | i | 7.1 | 12.2 | i
Cc1ccc(/C(N)=N/OC(=O)c2cccs2)cc1 | 12 | 1.0 | 6.5 | 21 | i | 5.9 | 5.1 | i | i | 17 | i
CCN(CC)CCN(C(=O)c1ccc2ncsc2c1)c1nc2cc3c(cc2s1)OCO3 | 15.9 | 2.6 | 14.8 | 17.4 | i | 10.6 | 11.3 | i | 11.0 | 15.1 | i
O=C(Nc1nc2cc3c(cc2s1)OCO3)C1CCCCC1 | 9.8 | i | 11.8 | 14.4 | i | 14.7 | 7.7 | i | i | 15.6 | i
Cc1ccc(NC(=O)c2ccccn2)c(Br)c1 | 9.9 | 3.1 | 8.5 | 18.9 | 6.4 | 15.4 | 11.8 | i | 7.9 | 17.9 | i
COc1ccc2c(c1)CN1CN(C3CCCC3)S(=O)(=O)CC21 (stereo unspecified) | i | i | i | i | nt | nt | nt | nt | nt | nt | nt
c1ccc2sc(-n3cc(C4CCCCC4)nn3)nc2c1 | 6.6 | 1.3 | 9.2 | 26.2 | nt | 15.4 | 8.7 | i | 5.9 | 25.0 | i
CNc1nc(N2CCc3ccccc32)ncc1F | 5.8 | i | 5.1 | 14.8 | i | 10.5 | 5.0 | nt | nt | 14.8 | i
CCOC(=O)N1CCN(C(=O)CCC(=O)N2CCOc3ccc(C)cc32)CC1 | i | i | i | i | i | nt | nt | nt | nt | nt | nt
COc1cccc2cc(-c3csc(NC(=O)CCC(=O)NCCCN4CCC(C)CC4)n3)c(=O)oc12 | 6.2 | 1.6 | 4.5 | 15 | i | 16 | 3.8 | nt | nt | 14 | i
